Our source for the glomerular width values is the supplement of paper PMC7366291.

Structures can show the parent of a compound that is named as a salt. ± gives the standard deviation of the averaged measurements.

In the assay the test system is Danio rerio Tg(wt1b:EGFP) embryo, pronephros. The assay is described as follows: glomerular width (mean of left and right), fold change vs DMSO control; higher = wider glomerulus. The settings on record: 25 µM; exposure: 24-48 hpf. Put shortly: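 Using a Fiji macro, distances and angles were calculated from 16 reference points set by hand on maximum projections of pronephroi imaged dorsally (470 nm, 10 z-slices) in agarose-filled 96-well plates. The dechorionated Tg(wt1b:EGFP) zebrafish embryos had received 25 μM compound in 0.5% DMSO in HEPES-buffered E3 with 0.003% PTU from 24 to 48 hpf at 28.5°C. Values more than 2 SD from a feature's mean were excluded. Each feature appears as a fold change over the mean of DMSO-treated embryos from the same day.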
In turn, `CCC(COC(=O)c1cc(OC)c(OC)c(OC)c1)(c1ccccc1)N(C)C` (stereo unspecified) [Trimebutine] yielded a glomerular width of 0.9518 ± 0.0092.

`COc1ccc(Cc2nccc3cc(OC)c(OC)cc23)cc1OC` [Papaverine hydrochloride] displayed a glomerular width of 1.04 ± 0.065. `C=CCC1(CC(C)C)C(=O)NC(=O)NC1=O` [Butalbital] showed a glomerular width of 1.1 ± 0.086.

`COc1ccc(CCN)cc1OC` [Homoveratrylamine] came in with a glomerular width of 0.994 ± 0.012. Take `C[N+]1([O-])[C@@H]2C[C@@H](OC(=O)[C@H](CO)c3ccccc3)C[C@H]1[C@@H]1O[C@@H]12` (stereo partly specified) [Scopolamin-N-oxide hydrobromide]: the glomerular width came out at 1.03 ± 0.018. `O=P1(N(CCCl)CCCl)NCCCO1` (stereo unspecified) [Cyclophosphamide] gave a glomerular width of 0.913 ± 0.0021. As for `CNC(=O)Oc1ccc2c(c1)[C@]1(C)CCN(C)[C@@H]1N2C` [Eserine hemisulfate salt], the figure is 1 ± 0.0036; as for `COc1ccc2c(c1)[C@]13CCCC[C@@H]1[C@H](C2)N(C)CC3` [Dextromethorphan hydrobromide monohydrate], 0.9098 ± 0.004.

For the compound `Cc1cccc(C)c1NC1=NCCCS1` [Xylazine], the glomerular width came out at 0.997 ± 0.018.

`NCCc1c[nH]c2ccc(O)cc12` [Serotonin hydrochloride] yielded a glomerular width of 0.902 ± 0.038. For the compound `CC(=O)O[C@H]1C[C@H](O[C@H]2[C@@H](O)C[C@H](O[C@H]3[C@@H](O)C[C@H](O[C@H]4CC[C@@]5(C)[C@H](CC[C@@H]6[C@@H]5C[C@@H](O)[C@]5(C)[C@@H](C7=CC(=O)OC7)CC[C@]65O)C4)O[C@@H]3C)O[C@@H]2C)O[C@H](C)[C@H]1O[C@@H]1O[C@H](CO)[C@@H](O)[C@H](O)[C@H]1O` [Lanatoside C], the glomerular width worked out at 0.929 ± 0.065.
